Many of the other results were omitted from the sample, so hits are more common in it than they were.
Pf Dd2 inh – Plasmodium falciparum Dd2 growth inhibition; hit rate 4.3% among 120,000; P. falciparum Dd2 growth, SYBR Green, 72 h; Potency, µM (top dose mostly 28.9 µM), inactives show at the top dose activity, negative = inhibition, hits mostly inhibitors; active = well fitted inhibition curve with a large enough effect;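 also: plate controls were DMSO vehicle for no effect and reference drug for full effect; nearly all actives have a fitted effect of over 65% in size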
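Readout: SYBR Green fluorescence, 485 nm excitation, 535 nm emission, after ~16 h lysis at 37C. Before that, Dd2-infected red cells (2.5% hematocrit) grew 72 h with compound, 29 uM top final concentration.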
* marks the source's active call; other numbers are inactive results; i = inactive; [ ] = remark or other dose. Potency is read from the fitted curve at half-maximal effect.

SMILES | Pf Dd2 inh
COCCc1noc(C2Cc3ccccc3N2C(=O)Nc2ccc(C)c(C)c2)n1 (stereo not given) | 10.7%[5.79 µM]
COc1cc(Cl)c(C)cc1Nc1c2c(nc3ccccc13)CCC2 | 8.91µM*
CCOc1cc(=O)n2c(c1C(=O)NCc1ccccc1Cl)CCCC2 | 20.9%
Cc1ccc(-c2noc(-c3ccccc3NC(=O)C3CC(=O)N(c4ccc(C)cc4)C3)n2)cc1 (stereo not given) | 1.41µM*
O=C(C1CC1)N1CCC(c2noc(-c3ccccn3)n2)C1 (stereo not given) | i[5.79 µM]
COc1ccc(NC(=O)c2ccco2)cc1NC(=O)c1c(OC)cccc1OC | 8.3%
CCN1CCN(CC(O)COc2cccc(CNCCc3cccc(C)n3)c2)CC1 (stereo not given) | i
CCc1nc2c(c(-c3ccc(OC)cc3)n1)CCN(Cc1ccsc1)CC2 | -26.7%
Cc1ccccc1-c1nccc2c(=O)cc(N(C)C3CCOCC3)oc12 | i
CCc1ccccc1NC(=O)Cn1cc(C(=O)c2ccncc2)c(=O)c2cc(C)ccc21 | i
COc1ccc(C(=O)N2CCC3(C2)C(=NC2CCCCC2)NC(=O)N3c2cccc(OC)c2)cc1 (stereo not given) | 32.3%
N#Cc1cccc(CN2CC3(COCC(=O)N(Cc4cccc(OC(F)(F)F)c4)C3)C2)c1 | -23.6%
CCc1ccc(NC(=O)CN(c2ccc(Cl)cc2)S(=O)(=O)c2ccsc2C(=O)OC)cc1 | 11.2µM*
O=C1CC(c2ccccc2)N(C(=O)CNS(=O)(=O)c2cccnc2)CCCCCN1 (stereo not given) | 6.0%
COc1ccc([C@H]2C[C@@H](O)[C@@H](O)[C@@H]2NCc2cccc(C#N)c2)cc1 | -11.3%[44.1 µM]
CC1=C[C@@H](CNC(=O)C2CCCCC2)[C@H](C(C)C)C[C@H]1Cc1nc2ccc(C)cc2[nH]1 | 11.2µM*
O=C(Cn1cnc2sccc2c1=O)NC1CCCc2c1[nH]c1ccccc21 (stereo not given) | -3.5%
O=C1c2cc(N3CCOCC3)nc(-c3cccc(O)c3)c2CN1CC(F)(F)F | 2.82µM*
CN1CCC(Cc2ccc(C(=O)O)cc2)CC1 | 13.3%
CCC(CC)C(=O)NC[C@@H]1C=C(C)[C@H](Cc2nc3ccc(F)cc3[nH]2)C[C@H]1C(C)C | i
COc1ccc(CN2CCCc3nc(C)nc(-c4ccc(O)cc4)c3C2)cc1 | -40.8%
Cc1cn2nc(C(=O)NCc3ccc(Cl)cc3)cc2c(=O)[nH]1 | 3.5%
CC(C)NC(=O)N1Cc2ccccc2OC2(CCN(C(=O)N3CCN(C)CC3)CC2)C1 | -5.0%
COc1ccc(-c2noc([C@@H](C)NC(=O)C3CCCCC3)c2C(=O)O)cc1 | i
CCN1CCNC(=O)C1CC(=O)N1CCn2nc(Cc3ccccc3)cc2C1 (stereo not given) | 2.5%
SMILES | Pf Dd2 inh
Cc1ccc(NS(=O)(=O)c2ccc3[nH]c4c(c3c2)CCCCCC4)cc1 | i
Cc1nn(-c2cccc(Br)c2)c(C)c1[C@@H]1C=C[C@@H](NS(C)(=O)=O)C1 | -3.0%[44.1 µM]
N#Cc1ccccc1CN1CC[C@@H]2C(=O)NCCCCCCN(Cc3ccncc3)[C@@H]2C1 | -47.2%
COc1ccc(C(=O)NC2CCN(c3cnn(CC4CC4)c(=O)c3)CC2)cc1F | -25.7%
O=C(CSc1nc2c([nH]c3ccccc32)c(=O)n1-c1ccc(Cl)cc1)NC1CCCCC1 | 12.6µM*
Cn1cc(-c2ccncc2)cc1C(=O)NC1CCN(Cc2ccccc2)CC1 | 5.01µM*
O=C(Nc1ccc(F)cc1)N1CC[C@H]2CC(=O)N(c3ccccc3)CC[C@H]2C1 | 10.5%[44.1 µM]
COc1ccc(-c2cn3c(n2)sc2cc(C(=O)NCCCN4CCN(C)CC4)ccc23)cc1 | 2.51µM*
COc1cccc(-c2nn3c(=O)cc(CN4CCN(C(=O)COc5ccccc5C)CC4)nc3s2)c1 | 11.2µM*
CCOC(=O)c1c(C)[nH]c(C)c1S(=O)(=O)N1CCCC(C(=O)N2CCN(c3cccc(C)c3C)CC2)C1 (stereo not given) | 0.562µM*
Cc1ccc(S(=O)(=O)NCC2(C)CCOCC2)c(C)c1 | -2.3%
O=C(CCc1nc2cccnc2n1Cc1cccs1)Nc1cccc(Cl)c1 | 11.2µM*
CCn1cc2nc(SCc3cccc(C)c3)n(CCc3ccccc3)c(=O)c2n1 | i
CC(C)c1ccc(NC(=O)Cn2cc(S(=O)(=O)N3CCN(c4ccccc4F)CC3)c3ccccc3c2=O)cc1 | 10µM*
COc1cccc(CN2CC[C@H](c3nnc(-c4ccco4)o3)C2)c1 | i
CCNC(=O)N1c2ccccc2CC1c1nc(C2CC2)no1 (stereo not given) | i[5.79 µM]
CCc1nc2c(c(-c3ccc(O)cc3)n1)CCN(C(=O)c1ccc(F)cc1)CC2 | i
COc1ccc(CN2C(=O)[C@@H]3C[C@@H](O)CN3C3(CN(Cc4ccncc4)C3)C2=O)cc1 | 6.2%[44.1 µM]
O=C1CCN(S(=O)(=O)c2ccccc2)CCCN(C(=O)c2cc3ccccc3[nH]2)CCN1 | -25.9%
O=C(c1csc2c1CCCC2)N1CCCC(OCc2ccccn2)C1 (stereo not given) | -3.0%
CCN(CC)C(=O)[C@@H]1CCC[C@@H](NCc2nccn2C)CN(C)C(=O)C1 | 8.5%[44.1 µM]
CCOc1ccc(C(=O)N2CCC[C@H]2c2nc(-c3ccccc3Cl)no2)cc1 | 5.2%
O=C(Cc1ccc(OC(F)(F)F)cc1)N1CC(CNc2cccnc2)C2(C1)CN(c1ccccc1)C2 (stereo not given) | -15.9%
COCCOCC(=O)N1Cc2ccccc2OC2(CCN(C)CC2)C1 | i
COC1CN(c2ccc(C)cc2)C12CCN(C(=O)c1nccc3ccccc13)CC2 (stereo not given) | i
SMILES | Pf Dd2 inh
O=C1CC2(CCN(C(=O)c3ccc(CSc4ccccc4)o3)C2)C(=O)N1 (stereo not given) | -23.7%
COc1cccc(CN2CCc3nn(C)c(=O)n3CC2)c1OC | 40.1%
CC(C)(O)CCc1ccc(CN2CCN([C@H]3CCCC[C@@H]3O)CC2)cc1 | -6.3%
CC(C)c1nc2c(c(-c3ccc(O)cc3)n1)CN(C(=O)c1ccc(Cl)nc1)CC2 | i
O=C(c1ccsc1)N1CCC(N(C(=O)C2CC2)C2CCOCC2)CC1 | 0.7%
O=C(Nc1cccc(Cl)c1F)N1CCC(n2cnnc2C2CC2)C1 (stereo not given) | -29.2%
Cc1ccc(CCNC(=O)Cn2c(-c3cccs3)cc3ccccc32)cc1 | 12.6µM*
COc1ccc(NC(=O)C2CCCN(c3cnccn3)C2)c(OC)c1 (stereo not given) | 31.8%
COc1ccc(C(=O)NC[C@@H]2C=C(C)[C@H](CC(=O)N3CCN(C(C)=O)CC3)C[C@H]2C(C)C)cc1 | -16.5%
C#CCNC(=O)c1nc(-c2ccc(Cl)cc2)c2ccccn12 | -26.3%[44.1 µM]
COC(=O)c1scc(-c2ccc(C)cc2)c1S(=O)(=O)N1CCN(c2ccccc2F)CC1 | 11.2µM*
O=C(NC1CCCC1)N1CCC2(CC1)CC(N(Cc1ccc(F)cc1)C1CC1)CCO2 (stereo not given) | 4.47µM*
O=C(c1nc(-c2cccc(C(F)(F)F)c2)c2cnccn12)N1CCOCC1 | -3.8%
O=C(Cn1cc(S(=O)(=O)c2ccccc2)c(=O)c2cc(Cl)ccc21)Nc1ccc2c(c1)OCO2 | 8.91µM*
CCc1nc2c(c(-c3ccc(Cl)cc3)n1)CCN(Cc1ccccc1)CC2 | i
Cc1cnc(CC2CCN(C(=O)Cc3cccc(F)c3)CC2)n1CC1CC1 | -3.3%
CCOC(C)c1ccc(-c2cc(C)n[nH]c2=O)cc1 (stereo not given) | -13.8%
Cn1ncc(N2CCC(NC(=O)CCC3CCCC3)CC2)cc1=O | -12.8%
COc1ccc(CCN2CCCC(CN(C)C(=O)c3cnn(C(C)C)c3)C2)cc1 (stereo not given) | i
C#CCNC(=O)C1CCCN(c2nc3ncccc3o2)C1 (stereo not given) | -9.2%[44.1 µM]

High-throughput results (PubChem BioAssay)
